# Source: the supplement of paper PMC12645437, “Orthogonal IMiD-Degron Pairs Induce Selective Protein Degradation in Cells” (ACS Chemical Biology, 2025)
# Whole data set: some 8,300 sequences, median “log2 fold change of degron read counts, EGFP-low vs EGFP+ sorted cells (limma voom), compound-induced degradation” near -1.1, cut for the highest 2% near 3.2. Many of the other results were omitted from the sample, so the highest values are more common in it than they were.
# Target: T1, CRBN, Q96SW2
# T1 chain: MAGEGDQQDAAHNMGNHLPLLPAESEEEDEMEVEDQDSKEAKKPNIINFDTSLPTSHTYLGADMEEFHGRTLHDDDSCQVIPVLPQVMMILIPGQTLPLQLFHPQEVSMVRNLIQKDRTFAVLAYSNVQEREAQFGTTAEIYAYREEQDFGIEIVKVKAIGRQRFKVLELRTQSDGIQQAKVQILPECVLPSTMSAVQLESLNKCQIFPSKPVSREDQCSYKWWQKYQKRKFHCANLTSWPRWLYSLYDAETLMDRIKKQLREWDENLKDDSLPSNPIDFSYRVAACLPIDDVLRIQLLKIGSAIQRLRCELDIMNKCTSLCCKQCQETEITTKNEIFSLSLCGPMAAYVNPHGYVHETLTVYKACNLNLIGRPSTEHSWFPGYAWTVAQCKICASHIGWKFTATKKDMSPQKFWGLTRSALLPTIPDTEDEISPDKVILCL
# Assay: log2 fold change of degron read counts, EGFP-low vs EGFP+ sorted cells (limma voom), compound-induced degradation; higher = more compound-induced degradation of the degron-EGFP fusion; degrons are variants of IKZF1/3 zinc finger 2; compound dose not given here
# Conditions: Jurkat, 18 h
# [1] = compound: compound 19 (5-tert-butyl-thalidomide)
# [2] = compound: compound 22 (5-morpholino-thalidomide)
# [3] = compound: compound 33 (diphenyl IMiD analogue)
# 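Note: pooled lentiviral library of zinc finger degron-EGFP fusions in mCherry-positive Jurkat cells, FACS-sorted after compound exposure, with degron abundance counted by next-generation sequencing.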
Sequence,log2 fold change of degron read counts [1],log2 fold change of degron read counts [2],log2 fold change of degron read counts [3],log2 fold change of degron read counts (compound: thalidomide)
"FGCNVCGAPFTQKGNLLRHIKL [46F_47G_49N_50V_52G_53A_54P_55F_67L_, Q9UKT9]",-0.996,-1.44,-1.2,-1.32
"FSCPVCGAPFTQKGNLLRHIKL [46F_47S_49P_50V_52G_53A_54P_55F_67L_, Q9UKT9]",3.04,2.37,1.65,2.12
"FICNVCGAPFTQKGNLLRHIKL [46F_47I_49N_50V_52G_53A_54P_55F_67L_, Q9UKT9]",-0.34,2.49,1.6,2.07
"FACPVCGAPFTQKGNLLRHIKL [46F_47A_49P_50V_52G_53A_54P_55F_67L_, Q9UKT9]",3.58,2.58,1.07,2.23
"FLCPVCGAPFTQKGNLLRHIKL [46F_47L_49P_50V_52G_53A_54P_55F_67L_, Q9UKT9]",1.29,2.67,2.93,3.41
"FCCPVCGAPFTQKGNLLRHIKL [46F_47C_49P_50V_52G_53A_54P_55F_67L_, Q9UKT9]",3.13,2.6,1.7,2.1
"FKCPVCGAPFTQKGNLLRHIKL [46F_47K_49P_50V_52G_53A_54P_55F_67L_, Q9UKT9]",2.06,1.94,0.0815,2.39
"FICDVCGAPFTQKGNLLRHIKL [46F_47I_49D_50V_52G_53A_54P_55F_67L_, Q9UKT9]",-0.148,3.08,1.53,1.67
"FDCPVCGAPFTQKGNLLRHIKL [46F_47D_49P_50V_52G_53A_54P_55F_67L_, Q9UKT9]",2.39,0.488,0.886,1.55
"FICPVCGAPFTQKGNLLRHIKL [46F_47I_49P_50V_52G_53A_54P_55F_67L_, Q9UKT9]",1.18,3.94,2.58,3.08
"FGCPVCGAPFTQKGNLLRHIKL [46F_47G_49P_50V_52G_53A_54P_55F_67L_, Q9UKT9]",3.34,1.9,1.27,0.43
